A selection: hits, their analogues and other compounds. The true share with any hit is near 10%.
NPR1 antag = human Npr1 receptor antagonism | 1.6% of 76,000 active | HEK293 hNpr1 GloSensor cGMP, ANP-stimulated luminescence | P16066 | AID 1347048 | Potency, µM (highest dose often 46.3 µM), usual class: inhibitors; calls by dose curve; further: nearly all actives have a fitted effect of over 60% in size
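HEK293 cells stably expressing human Npr1 and cGMP GloSensor pGS-40F, loaded 2 h with 2% GloSensor reagent, given compound 30 min at room temperature. Luminescence read before and 20 min after 0.1 nM hNppA.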
GPT2 inhibitor = inhibitors of human GPT2 alanine aminotransferase | 0.25% of 100,000 active | Potency, µM (top dose mostly 57.7 µM), usual class: inhibitors | Recombinant GPT2, coupled pyruvate oxidase/HRP Amplex Red fluorescence; further: nearly all actives have a fitted effect of over 60% in size
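Recombinant GPT2 (10ng/uL) with 250uM a-KG and 2mM L-alanine, 30 min at room temperature, in HEPES pH 7.5 buffer. Pyruvate detected by pyruvate oxidase/HRP/Amplex Red fluorescence after 30 min in the dark; AOA (50uM) as positive control.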
3T3 cytotox = NIH 3T3 cell cytotoxicity | Potency, µM (series often up to 96.7 µM), most hits filed as inhibitors | 4.3% of 94,000 active | AID 1345082 | NIH 3T3 viability, CellTiter-Glo ATP luminescence, 48-72 h; further: nearly all actives have a fitted effect of over 55% in size
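Cytotoxicity was measured by CellTiter-Glo ATP luminescence after 48 or 72 h compound exposure at 37 °C. Mouse NIH 3T3 fibroblasts were seeded at 400 cells/well and dosed by 23 nL pin transfer.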
FLuc inh = Photinus pyralis luciferase inhibition | P08659 | purified P. pyralis luciferase, luminescence, biochemical | Potency, µM (top dose mostly 115 µM), hits mostly inhibitors | 2.5% of 76,000 active | AID 1347043; further: nearly all actives have a fitted effect of over 65% in size
Target sequence (P08659 whole entry, looked up): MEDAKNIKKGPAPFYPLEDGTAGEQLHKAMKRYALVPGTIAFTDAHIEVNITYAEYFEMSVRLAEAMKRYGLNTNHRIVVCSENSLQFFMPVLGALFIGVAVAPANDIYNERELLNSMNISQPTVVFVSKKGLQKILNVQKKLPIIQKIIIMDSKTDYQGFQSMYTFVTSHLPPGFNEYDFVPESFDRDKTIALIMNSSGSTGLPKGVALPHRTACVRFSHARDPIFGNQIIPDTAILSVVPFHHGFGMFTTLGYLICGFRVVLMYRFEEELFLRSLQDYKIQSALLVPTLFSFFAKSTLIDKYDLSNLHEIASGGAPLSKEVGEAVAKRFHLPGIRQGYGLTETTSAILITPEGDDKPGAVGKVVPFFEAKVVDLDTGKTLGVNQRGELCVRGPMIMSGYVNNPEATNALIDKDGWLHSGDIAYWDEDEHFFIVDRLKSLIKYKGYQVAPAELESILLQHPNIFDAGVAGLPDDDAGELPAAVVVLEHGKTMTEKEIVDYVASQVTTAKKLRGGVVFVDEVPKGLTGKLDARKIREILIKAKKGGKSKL
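Cell-free enzyme assay, 10nM P. pyralis luciferase, luciferin and ATP each at 10uM. Inhibition profiled over a 6-point titration, read as luminescence.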
HEK cytotox = kills HEK 293 cells | Potency, µM (top dose mostly 115 µM), actives largely listed as inhibitors | AID 1345083 | 6.6% of 94,000 active | HEK 293 viability, ATP luminescence (CellTiter-Glo), 48-72 h; further: nearly all actives have a fitted effect of over 60% in size
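HEK 293 cells at 250 cells/well were exposed to compounds by pintool transfer for 48 or 72 hr at 37 degree Celsius, 5% CO2. Viability was read as ATP-coupled luminescence with CellTiter-Glo after 10 min at room temperature.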
Large screens that a line does not name were inactive. Unless noted, the call rests on the fitted dose curve; in most records, active means well fitted curve in the direction sought with a large enough effect; inconclusive means small, poorly fitted or top-dose-only effect, or another doubt; inactive means no such curve, though single readings can be large; an effect the other way counts as inactive or inconclusive.

Cc1cn2nc(C(=O)NC3CCCCCC3)cc2c(N2CCSCC2)n1	3T3 cytotox inconclusive, HEK cytotox 45µM
COc1cc(OC)cc(C(=O)N2CCC3(CC2)NC(=O)N(c2ccc(F)cc2)N3)c1	GPT2 inhibitor inconclusive, 3T3 cytotox 25µM, HEK cytotox 28µM
CCNC(=O)N[C@H]1C[C@@H](Cc2cc(CN3CCN(c4ccccc4)CC3)on2)C1(C)C	NPR1 antag inconclusive, 3T3 cytotox inconclusive, HEK cytotox inconclusive
O=C(C[C@H]1NC(=O)c2ccccc2NC1=O)Nc1nc(-c2cccnc2)cs1	3T3 cytotox inconclusive, HEK cytotox 44.7µM
O=C(NC1CCCC1)C1CCCN(Cc2cccc(-c3cccs3)c2)C1 (centres undefined)	3T3 cytotox inconclusive, HEK cytotox 44.7µM (no result: NPR1 antag, FLuc inh)
COCCN1C(=O)c2cccn2CC1CNC(=O)CCc1c[nH]c2ccccc12 (centres undefined)	none
CNC(=O)c1cc(C2CC2)nc2onc(C3CCN(C(=O)Nc4ccc(C)c(F)c4)C3)c12 (centres undefined)	3T3 cytotox inconclusive, HEK cytotox 45µM (no result: NPR1 antag, GPT2 inhibitor, FLuc inh)
Cc1nc(C(=O)N2CCOc3c(O)cc(-c4cccc(Cl)c4)cc3C2)c(C)o1	NPR1 antag inconclusive, 3T3 cytotox inconclusive, HEK cytotox 40µM
COc1ccc(CNC(=O)C2CCN(c3nccc(Nc4ccc(OC)cc4)n3)CC2)cc1	3T3 cytotox 40µM, HEK cytotox 45µM (no result: NPR1 antag, FLuc inh)
Cc1ccc(-n2[nH]c(C)c(N=Nc3cccc(-c4cccc(C(=O)O)c4)c3O)c2=O)cc1C	GPT2 inhibitor 1.9µM (no result: NPR1 antag, 3T3 cytotox, FLuc inh, HEK cytotox)
Cc1ccccc1C(=O)N1CCC(CCC(=O)N2CCN(c3ccccn3)CC2)CC1	FLuc inh 32µM, HEK cytotox inconclusive
CC(=O)Nc1ccccc1-c1nccc2c(=O)cc(N(C)c3ccccc3)oc12	3T3 cytotox inconclusive
C[S+](=O)([O-])N1CCC(Cn2ccc3c(N4CCOCC4)nc(-c4ccncc4)cc32)CC1	3T3 cytotox 28.2µM, HEK cytotox inconclusive
Cc1ccc(-c2cccc(CN3C4CCC3CN(C(C)C)C4)c2)c(C)c1	3T3 cytotox inconclusive, HEK cytotox inconclusive (no result: NPR1 antag, FLuc inh)
CC(=O)c1c(O)cc(O[C@@H]2O[C@H](CO)[C@@H](O)[C@H](O)[C@H]2O)cc1O	none (no result: NPR1 antag, 3T3 cytotox, FLuc inh, HEK cytotox)
CC(C)CCNC(=O)c1cnc2n1CCN(Cc1ccc(C(C)C)cc1)CC2	NPR1 antag inconclusive, 3T3 cytotox inconclusive, HEK cytotox 56µM
CCCN(CC1CC1)C(=O)c1ccc2c(c1)C(O)CCCCCN2CCOC (centres undefined)	3T3 cytotox inconclusive, HEK cytotox 79.4µM
O=C(c1cn2cc(-c3cccc(C(F)(F)F)c3)sc2n1)N1CCOCC1	none (no result: NPR1 antag, FLuc inh)
COC1CN(C2CCN(C(=O)c3ccc(C)nc3)CC2)C12CCOCC2 (centres undefined)	none
Cc1cc(C(=O)N2C[C@@H](COc3ccccc3)[C@H](C(N)=O)C2)nn1C	none
CCc1nc2c(c(-c3ccc(O)cc3)n1)CN(Cc1cccc(C(F)(F)F)c1)CC2	3T3 cytotox inconclusive, HEK cytotox inconclusive
Clc1ccc(-c2cnc([C@@H]3COCCN3Cc3ccccc3)[nH]2)s1	NPR1 antag inconclusive, 3T3 cytotox 79µM, HEK cytotox 100µM
Cc1ccc(-c2noc([C@@H]3Cc4nc[nH]c4CN3CC3CCCCC3)n2)cc1	3T3 cytotox 71µM, FLuc inh inconclusive, HEK cytotox 63µM
O=C(Nc1ccccc1)c1cnc2n1CCN(Cc1cccc(O)c1)CC2	3T3 cytotox inconclusive, FLuc inh inconclusive, HEK cytotox inconclusive
COCCOC1CCN(C(=O)C2(c3ccccc3)CC2)CC1	none
CCc1cccc(NC(=O)C2CCc3ncc(-c4ccsc4)n3C2)c1 (centres undefined)	3T3 cytotox inconclusive, HEK cytotox 45µM
Cc1ccccc1CN1Cc2nc(-c3c(C)noc3C)ccc2OCC1=O	3T3 cytotox inconclusive, HEK cytotox inconclusive
O=C(NCc1ccc(Cl)cc1)c1cc2n(n1)CC(c1ccc3c(c1)OCO3)OC2 (centres undefined)	3T3 cytotox inconclusive, HEK cytotox inconclusive
C=CCNC(=O)N[C@H]1CCN2C(=O)c3ccc(Cl)cc3NC(=O)[C@@H]2C1	3T3 cytotox 32µM, HEK cytotox inconclusive
Cn1nc(-c2nncn2-c2ccccc2)c2c1CCN(C(=O)c1ccncc1)C2	none
COc1ccc(C(=O)NC2CCN(Cc3ccc(-c4cc(F)ccc4OC)cc3)C2)cc1 (centres undefined)	3T3 cytotox 17.8µM, HEK cytotox 22.4µM (no result: NPR1 antag, GPT2 inhibitor, FLuc inh)
CCc1noc(-c2cccn3c(CNC(=O)COc4ccc(F)cc4)nnc23)n1	none
COC(=O)c1ccc(CNC(C)c2cnc(-c3ccncc3)nc2C)cc1 (centres undefined)	none
Cc1nc2scc(CC(=O)NC(C)C)n2c(=O)c1-c1cc(C)n(-c2cccc(F)c2)n1	none
COc1ccc(CNC(=O)C2CCCN2Cc2cccc(-c3ccc(C)c(Cl)c3)c2)cc1 (centres undefined)	3T3 cytotox 32µM, HEK cytotox 35µM (no result: NPR1 antag, GPT2 inhibitor, FLuc inh)
COc1ccccc1C(=O)NC1CCCN(Cc2cccc(-c3ccc(C)c(Cl)c3)c2)C1 (centres undefined)	3T3 cytotox inconclusive, HEK cytotox 40µM (no result: NPR1 antag, FLuc inh)
COCCOc1ncccc1-c1noc([C@@H]2CCCN2Cc2ccc(OC)cc2)n1	HEK cytotox 100µM
COc1ccccc1-c1ncc2c(n1)OCCN(c1cccc(C(F)(F)F)c1)C2=O	GPT2 inhibitor inconclusive, 3T3 cytotox inconclusive, HEK cytotox inconclusive
CC(C)C[C@@H]1N[C@H](C(=O)NCc2ccccc2)Cc2c[nH]c3cccc1c23	3T3 cytotox 32µM, HEK cytotox 35µM
Cc1ccc(C(=O)N2CCC(Cc3nc(C(C)C)no3)CC2)cc1C	NPR1 antag inconclusive, 3T3 cytotox 45µM, HEK cytotox inconclusive
CCOc1cc(C(=O)N2CCC(N3CCN(C)CC3)CC2)ccc1Nc1ncc2c(n1)N(C1CCCC1)c1ccccc1C(=O)N2C	none (no result: NPR1 antag, 3T3 cytotox, FLuc inh, HEK cytotox)
O=C(NCc1cccc(F)c1)C1CCN(Cc2ccccc2-c2ccccc2F)CC1	3T3 cytotox inconclusive, HEK cytotox 40µM (no result: NPR1 antag, GPT2 inhibitor, FLuc inh)
COc1cc(NC(=O)NC[C@H]2O[C@@H](CO)[C@@H](O)[C@H]2N(C)CCN(C)C)cc(OC)c1	none
O=C(NCc1ccc2c(c1)OCO2)c1nc(-c2ccc(Cl)cc2)c2cnccn12	FLuc inh 25µM
COc1cccc(C(=O)N2CCC3(CC2)NC(=O)N(c2cccc(F)c2)N3)c1	GPT2 inhibitor inconclusive, 3T3 cytotox inconclusive, HEK cytotox inconclusive
Cn1cc(-c2cnc3n[nH]c(-c4ccc5c(c4)OCO5)c3n2)cn1	3T3 cytotox inconclusive, HEK cytotox inconclusive
O=C1NC(=NC2CCCC2)C2(CCN(CC3CCCCC3)C2)N1c1cc(F)cc(F)c1 (centres undefined)	3T3 cytotox inconclusive, HEK cytotox 35µM (no result: NPR1 antag, FLuc inh)
O=C(NCC1CN(C(=O)c2ccoc2)CC12CCOCC2)N1CCCC1 (centres undefined)	none (no result: NPR1 antag, FLuc inh)
COc1ccc(Nc2ccnc(N3CCN(C(=O)Cc4ccc(F)cc4)CC3)n2)cc1	3T3 cytotox 25µM, HEK cytotox 11µM (no result: NPR1 antag, FLuc inh)

Assay outcomes deposited in PubChem BioAssay by National Center for Advancing Translational Sciences (NCATS).
